Reference: PubChem BioAssay (NCATS)
Records with an inconclusive call do not appear. A call without a number means that no potency is given here. Activity calls are given as the source filed them. The call rests on the fitted dose curve; in most records, active means well fitted curve in the direction sought with a large enough effect; inconclusive means small, poorly fitted or top-dose-only effect, or another doubt; inactive means no such curve, though single readings can be large; an effect the other way counts as inactive or inconclusive.

biological target: Cytochrome P450 3A4 (Homo sapiens) (UniProt P08684); assay: qHTS Assay for Inhibitors and Substrates of Cytochrome P450 3A4 (AID 884); settings: recombinant CYP3A4, Luciferin-PPXE luminescence; series mostly up to 57.1 µM; further: nearly all actives have a fitted effect of over 50% in size
Method in brief: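 20 nM human CYP3A4 with 25 uM Luciferin-PPXE (at KM) in 200 mM KPO4, preincubated 10 min with compound; NADPH regeneration started a 60 min RT reaction. Luciferin detected by luminescence, normalized to 57 uM ketoconazole as full inhibition.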
Potency means the concentration at half of the fitted maximal effect.

Cytochrome P450 3A4 (Homo sapiens), sequence (P08684 whole entry, looked up): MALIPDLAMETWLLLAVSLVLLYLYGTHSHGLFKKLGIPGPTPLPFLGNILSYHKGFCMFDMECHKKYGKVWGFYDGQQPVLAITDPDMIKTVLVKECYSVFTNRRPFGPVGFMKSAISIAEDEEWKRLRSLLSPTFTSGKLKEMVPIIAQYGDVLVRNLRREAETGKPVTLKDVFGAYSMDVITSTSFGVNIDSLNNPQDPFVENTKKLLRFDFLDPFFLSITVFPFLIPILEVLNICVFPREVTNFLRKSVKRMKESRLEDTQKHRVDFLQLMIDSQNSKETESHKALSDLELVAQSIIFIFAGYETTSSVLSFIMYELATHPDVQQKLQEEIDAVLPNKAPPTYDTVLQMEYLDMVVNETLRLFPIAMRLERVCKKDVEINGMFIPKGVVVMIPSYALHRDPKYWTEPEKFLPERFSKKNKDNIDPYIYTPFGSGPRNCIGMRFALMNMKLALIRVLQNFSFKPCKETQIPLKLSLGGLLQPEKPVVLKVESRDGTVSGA

SMILES | Potency
Oc1ccc(Cl)c2cccnc12 | inactive
COc1cc(OC)cc(OC)c1 | inactive
CC(C)(C(=O)c1cccnc1)c1cccnc1 | 1.26 µM (active)
CCCCOc1cc(C(=O)NCCN(CC)CC)c2ccccc2n1 | inactive
Cc1cccc(C)c1NC(=O)CN1CCN(CCCC(c2ccc(F)cc2)c2ccc(F)cc2)CC1 | inactive
CCOC(=O)n1ccn(C)c1=S | inactive
CC(=O)N(O)CCCCCNC(=O)CCC(=O)N(O)CCCCCNC(=O)CCC(=O)N(O)CCCCCN | inactive
CCOc1ccc2nc3cc(N)ccc3c(N)c2c1 | inactive
Cc1ccc(C(=O)C(C)CN2CCCCC2)cc1 (stereo not drawn) | inactive
CO/N=C1\CN(c2nc3c(cc2F)c(=O)c(C(=O)O)cn3C2CC2)CC1CN (stereo not drawn) | inactive
Cc1c(N(C)CS(=O)(=O)O)c(=O)n(-c2ccccc2)n1C | inactive
CCn1cc(C(=O)O)c(=O)c2cnc(N3CCCC3)nc21 | inactive
O=C(CCCN1CCC(O)(c2ccc(Br)cc2)CC1)c1ccc(F)cc1 | inactive
CCCCCCCCCCCCCCCCOP(=O)([O-])OCC[N+](C)(C)C | inactive
CN1CCC(=C2c3ccccc3Sc3ccccc32)CC1 | inactive
COc1ccc(C2C(=O)c3ccccc3C2=O)cc1 | inactive
CCN(CCCc1ccccc1)CCCc1ccccc1 | inactive

biological target: Cytochrome P450 3A4 (Homo sapiens) (UniProt P08684); assay: qHTS Assay for Activators of Cytochrome P450 3A4 (AID 885); settings: recombinant CYP3A4, Luciferin-PPXE luminescence, 60 min; series mostly up to 57.1 µM; further: nearly all actives have a fitted effect of over 65% in size
Method in brief: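 Signal was normalized against complete inhibition by 57 uM ketoconazole. The reaction used 20nM CYP3A4 with 25uM Luciferin-PPXE, 10-min compound preincubation and a 60-min NADPH-supported step at RT.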

SMILES | Potency
COc1c2occc2c(OC)c2c(=O)cc(C)oc12 | inactive
CC(C)(C(=O)c1cccnc1)c1cccnc1 | inactive
CC(Cc1cccc(C(F)(F)F)c1)NCCOC(=O)c1ccccc1 (stereo not drawn) | inactive
O=C1c2ccccc2C(=O)C1c1ccccc1 | inactive
O=C(OCC(O)CO)c1ccccc1Nc1ccnc2cc(Cl)ccc12 (stereo not drawn) | inactive
O=C(COc1ccc(Cl)cc1)N1CCN(Cc2ccc3c(c2)OCO3)CC1 | inactive
CNCC[C@@H](Oc1ccccc1C)c1ccccc1 | inactive
CN(C(=O)CN(CCO)CC(=O)N(C)C(C)(C)Cc1ccccc1)C(C)(C)Cc1ccccc1 | inactive
O=C(CCCN1CCC(O)(c2ccc(Br)cc2)CC1)c1ccc(F)cc1 | 10 µM (active)
CCCCc1nc(Cl)c(CO)n1Cc1ccc(-c2ccccc2-c2nn[nH]n2)cc1 | inactive
CN(C)CC/C=C1\c2ccccc2Sc2ccc(Cl)cc21 | inactive
